# Experimental data from PubChem BioAssay (NCI).
# Compounds without any hit were thinned out: in the full panel of roughly 83,000, 20% have a hit.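 Method: cells in 96-well plates; compound added at one concentration; 48 h incubation; percent growth measured; values under 10 scored active.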 Values without a mark were called inactive. Activity calls are given as the source filed them.
# Tested on: HL-60(TB) leukemia
# Experiment: NCI-60 one-dose screen, 48 h (100 = growth as untreated, 0 = no growth, -100 = all killed)
# Conditions: 10 µM unless noted
row,SMILES,growth
1,CCCC/C=C/[C@@H]1C[C@H]1CCO,111%
2,Cc1ccc(C(=O)/C(=C\c2ccc([N+](=O)[O-])cc2)S(=O)Cc2ccc(Cl)cc2)cc1 (stereo not given),33.9%
3,C=C(C)C(=O)Nc1ccc(NC(C)C)cc1,129%
4,CN(C)c1ccc(C#Cc2c(F)cccc2Cl)cc1,79%
5,Cc1nc2ccccc2c(/C=C/c2ccc(Cl)cc2)c1C(=O)/C=C/c1cccs1,59.5%
6,COc1ccc(Cl)cc1Nc1nc(C(F)(F)F)ccc1C(=O)N/N=C/c1ccc([N+](=O)[O-])cc1,-10.8% (active)
7,c1ccc2c(N=NSc3ncnc4nc[nH]c34)c3ccccc3nc2c1,-5.76% (active)
8,Cc1nc2c(c(=O)[nH]1)C(c1ccccc1)c1ccc3ccccc3c1O2 (stereo not given),-2.8% (active)
9,Clc1ccc(-c2cn3ccsc3n2)c(Cl)c1Cl,85.7%
10,CC1(C)[C@@H](O)CC[C@]2(C)[C@H]3CC[C@@H]4[C@H]5[C@H](c6cn(-c7ccccc7)nn6)CC[C@]5(CO)CC[C@@]4(C)[C@]3(C)CC[C@@H]12,74.8%
11,Fc1ccc(Nc2nc(Nc3ccc(-c4nc5ccccc5[nH]4)cc3)c3cn[nH]c3n2)cc1,91.4%
12,COc1ccc(-c2nc3ccccc3n3cccc23)cc1,104%
13,O=C(O)COc1c(Cl)cc([N+](=O)[O-])cc1Cl,87.1%
14,O=S(=O)(NCCNc1nccc(-c2c(-c3ccc(O)cc3)nc3sccn23)n1)c1cccc2ccccc12,90.3%
15,C[N+]1=C(/C=C/c2ccc(O)c3ncccc23)C(C)(C)c2ccccc21,32.5%
16,COc1ccc(/C=N\NC(=O)c2ccncc2)cc1O,97.9%
17,O=C(c1ccccc1)C(Sc1ccccc1)c1ccccc1 (stereo not given),84.1%
18,Cc1ccc(-c2cc(-c3ccc(C)cc3)nc(N3CCN(CCNc4ccnc5cc(Cl)ccc45)CC3)n2)cc1,0.0538% (active)
19,Cc1cc2nc3c4ccc(Br)cc4n(CCN(C)C)c3nc2cc1C,3.73% (active)
20,O=C(CNC(=O)OCc1ccccc1)NCC(=O)Oc1ccc([N+](=O)[O-])cc1,141%

row,SMILES,growth
1,C=C1/C(=C\C=C2/CCC[C@]3(C)[C@@H]([C@H](C)CCCC(C)(C)O)CC[C@@H]23)C[C@@H](OC(=O)CBr)C[C@@H]1O,-59.4% (active)
2,NCCn1cc(-c2nc(-c3c[nH]c4ncccc34)cs2)c2cc(F)ccc21,62%
3,Clc1ccc2c(NCCNc3nc(N4CCCC4)nc4ccccc34)ccnc2c1,-70% (active)
4,COc1cc(-c2nn(-c3cccc(NC(=O)c4ccc(N5CCOCC5)c(C(F)(F)F)c4)c3)cc2-c2ccncc2)ccc1Cl,-8.08% (active)
5,COc1cccc2c1Cc1ccccc1-2,97.5%
6,Cc1cccc(C)c1NC(=O)c1sc2nc3c(cc2c1N)C(=O)CCC3,104%
7,CC(=O)c1c(Nc2cccc(F)c2)[nH]c2c(Cl)cc(Cl)c(Cl)c2c1=O,-36.5% (active)
8,N#CC(I)CS(=O)(=O)c1ccccc1 (stereo not given),99%
9,N#C/C(=C\c1ccc(C#N)cc1)C(=O)c1ccccc1,92.7%
10,CCCCc1ccc2nc(NC(=O)OC)[nH]c2c1,-65.6% (active)
11,CC1(C)CC[C@]23CC[C@]4(C)[C@H](CC[C@@H]5[C@@]6(C)CCNCC(C)(C)[C@@H]6CC[C@]54C)[C@H]2[C@H]1OC3,23.6%
12,Cc1ccc(S(=O)(=O)N2CCN(C(=O)CSc3nc4ccc(C)cc4[nH]3)CC2)cc1,-1.47% (active)
13,O=c1oc2ccc(I)cc2c(=O)n1-c1ccc(Cl)cc1F,-47.1% (active)
14,Nc1nc(-c2cccc(Br)c2)cc(-c2cc3ccccc3oc2=O)n1,100%
15,Cc1nc(Nc2cccnc2)sc1C(=O)/C=C/c1ccc(F)cc1,12.6%
16,CN1CSC(=S)N(Cc2ccccc2)C1,79.8%
17,COc1cccc2c1C(=O)c1c(O)c3c(c(O)c1C2=O)C[C@@](O)(C(C)=O)C[C@@H]3OC1CC(N)C(O)C(C)O1 (stereo not given in full),-63.3% (active)
18,O=C(/C=C/CN1CCOCC1)Nc1cc2c(Nc3cccc(Cl)c3F)ncnc2cc1OCCOC(F)F,89.5%
19,N#CC1=C(c2ccccc2)Nc2c(c(-c3ccc(Cl)cc3)nn2-c2ccccc2)C12C(=O)Nc1ccc(Cl)cc12 (stereo not given),48.2%
20,Nc1nc(Cn2c(-c3nonc3N)nc3ccccc32)nc(N2CCCCC2)n1,82.2%
